# The sample as a whole holds a higher share of the strongest signals than the screen did.
# B1: HysACBM (Streptococcus pneumoniae), Q54873 (protein)
# chain: KNLVENGDFGQTEDGSSPWTGSKAQGWSAWVDQKNSADASTRVIEAKDGAITISSHEKLRAALHRMVPIEAKKKYKLRFKIKTDNKIGIAKVRIIEESGKDKRLWNSATTSGTKDWQTIEADYSPTLDVDKIKLELFYETGTGTVSFKDIELVEVADQLS
# What was measured:
# Experiment in all cases: glycan array binding signal (z-score within array); higher = stronger binding
# Conditions in all cases: glycan notation: IUPAC condensed, linker removed
# 3dGal(b1-4)Glc = target: 3dGal(b1-4)Glc
# Method in brief: (§1)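 Glycan array binding is given as a within-array Z-score, which can be read as non-binding when negative. The arrays, 3228 of them, came from the Consortium for Functional Glycomics database and were retained only where the protein sequence was available. Z-scores were averaged across arrays of the same protein sequence at different concentrations or buffers and across linkers.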
# [1] = target: Ara(a1-5)Ara(a1-5)Ara(a1-5)Ara(a1-5)Ara(a1-5)Ara(a1-5)Ara
# Method in brief: as §1
# [2] = target: Fuc(a1-2)Gal(b1-3)[Fuc(a1-4)]GlcNAc(b1-3)[Fuc(a1-3)[Gal(b1-4)]GlcNAc(b1-6)]Gal(b1-4)Glc
# Method in brief: as §1
# [3] = target: Fuc(a1-3)[3dGal(b1-4)]Glc
# Method in brief: as §1
# [4] = target: Fuc(a1-3)[Gal(b1-4)]GlcNAc(b1-3)Gal(b1-4)[Fuc(a1-3)]Glc
# Method in brief: as §1
# Gal(a1-4)Gal(b1-4)GlcNAc = target: Gal(a1-4)Gal(b1-4)GlcNAc
# Method in brief: as §1
# [5] = target: Gal(b1-3)GalNAc(b1-4)Gal(b1-4)Glc
# Method in brief: as §1
# Gal(b1-4)GlcNAc(b1-3)Fuc = target: Gal(b1-4)GlcNAc(b1-3)Fuc
# Method in brief: as §1
# [6] = target: Gal(b1-4)GlcNAc(b1-3)Gal(b1-4)Glc
# Method in brief: as §1
# Gal(b1-6)GalNAc = target: Gal(b1-6)GalNAc
# Method in brief: as §1
# GalNAc(b1-4)Gal(b1-4)Glc = target: GalNAc(b1-4)Gal(b1-4)Glc
# Method in brief: as §1
# [7] = target: Glc(a1-4)Glc(a1-4)Glc(a1-4)Glc(a1-4)Glc(a1-4)Glc(a1-4)Glc(a1-4)Glc
# Method in brief: as §1
# Glc(a1-6)Glc = target: Glc(a1-6)Glc
# Method in brief: as §1
# [8] = target: Glc(a1-6)Glc(a1-4)Glc(a1-4)Glc
# Method in brief: as §1
# [9] = target: Glc(a1-6)Glc(a1-6)Glc(a1-6)Glc
# Method in brief: as §1
# [10] = target: Glc(a1-6)Glc(a1-6)Glc(a1-6)Glc(a1-6)Glc
# Method in brief: as §1
# [11] = target: Glc(b1-6)Glc(b1-6)Glc(b1-6)Glc(b1-6)Glc(b1-6)Glc(b1-6)Glc(b1-6)Glc
# Method in brief: as §1
# GlcA(b1-3)Gal = target: GlcA(b1-3)Gal
# Method in brief: as §1
# [12] = target: GlcA(b1-3)GlcNAc(b1-4)GlcA(b1-3)GlcNAc(b1-4)GlcA(b1-3)GlcNAc(b1-4)GlcA(b1-3)GlcNAc(b1-4)GlcA(b1-3)GlcNAc(b1-4)GlcA(b1-3)GlcNAc(b1-4)GlcA(b1-3)GlcNAc
# Method in brief: as §1
# [13] = target: GlcNAc(b1-2)Man(a1-3)[GlcNAc(b1-2)Man(a1-6)]Man
# Method in brief: as §1
# [14] = target: GlcNAc(b1-2)[GlcNAc(b1-4)]Man(a1-3)[GlcNAc(b1-2)[GlcNAc(b1-6)]Man(a1-6)]Man(b1-4)GlcNAc(b1-4)GlcNAc
# Method in brief: as §1
# GlcNAc(b1-3)Fuc = target: GlcNAc(b1-3)Fuc
# Method in brief: as §1
# [15] = target: GlcNAc(b1-3)[GlcNAc(b1-6)]Gal
# Method in brief: as §1
# [16] = target: HexA6S(a1-4)GlcNS6S(a1-4)IdoA2S(a1-4)GlcNS6S(a1-4)IdoA2S(a1-4)GlcNS6S(a1-4)IdoA2S(a1-4)GlcNS6S(a1-4)IdoA2S(a1-4)GlcNS6S(a1-4)IdoA2S(a1-4)GlcNS6S(a1-4)IdoA2S(a1-4)GlcNS6S
# Method in brief: as §1
# [17] = target: Kdn(a2-3)Gal(b1-3)GalNAc(b1-4)[Kdn(a2-3)]Gal(b1-4)Glc
# Method in brief: as §1
# Kdn(a2-6)Gal = target: Kdn(a2-6)Gal
# Method in brief: as §1
# [18] = target: Man(a1-3)Man(a1-6)[Man(a1-3)]Man(b1-4)GlcNAc(b1-4)GlcNAc
# Method in brief: as §1
# Neu(a2-6)Gal(b1-4)Glc = target: Neu(a2-6)Gal(b1-4)Glc
# Method in brief: as §1
# [19] = target: Neu5Ac(a2-3)4dGal(b1-4)[Fuc(a1-3)]GlcNAc(b1-3)Gal
# Method in brief: as §1
# [20] = target: Neu5Ac(a2-3)6dGal(b1-4)[Fuc(a1-3)]GlcNAc(b1-3)Gal
# Method in brief: as §1
# [21] = target: Neu5Ac(a2-3)Gal(b1-3)GalNAc6S(b1-4)Gal(b1-4)Glc
# Method in brief: as §1
# [22] = target: Neu5Ac(a2-3)Gal(b1-3)GlcNAc(b1-3)[Fuc(a1-3)[Gal(b1-4)]GlcNAc(b1-6)]Gal(b1-4)Glc
# Method in brief: as §1
# [23] = target: Neu5Ac(a2-3)Gal(b1-3)[Neu5Ac(a2-6)]GalNAc(b1-4)Gal(b1-4)Glc
# Method in brief: as §1
# [24] = target: Neu5Ac(a2-3)Gal(b1-4)[Fuc(a1-3)]Glc
# Method in brief: as §1
# [25] = target: Neu5Ac(a2-3)[GalNAc(b1-6)]Gal(b1-4)Glc
# Method in brief: as §1
# [26] = target: Neu5Ac(a2-6)Gal(b1-4)GlcNAc(b1-3)[Neu5Ac(a2-6)Gal(b1-4)GlcNAc(b1-6)]Gal(b1-4)Glc
# Method in brief: as §1
# Neu5Ac(a2-6)Glc6S = target: Neu5Ac(a2-6)Glc6S
# Method in brief: as §1
# Neu5Ac(a2-6)GlcNAc6S = target: Neu5Ac(a2-6)GlcNAc6S
# Method in brief: as §1
# [27] = target: Xyl(b1-2)[Man(a1-3)][Man(a1-6)]Man(b1-4)GlcNAc(b1-4)[Fuc(a1-3)]GlcNAc
# Method in brief: as §1
binder,measurement,setting,value
B1,glycan array binding signal (z-score),3dGal(b1-4)Glc,-0.091
same,glycan array binding signal (z-score),[1],-0.091
same,glycan array binding signal (z-score),[2],0.584
same,glycan array binding signal (z-score),[3],-0.091
same,glycan array binding signal (z-score),[4],0.007
same,glycan array binding signal (z-score),Gal(a1-4)Gal(b1-4)GlcNAc,-0.091
same,glycan array binding signal (z-score),[5],0.174
same,glycan array binding signal (z-score),Gal(b1-4)GlcNAc(b1-3)Fuc,0.281
same,glycan array binding signal (z-score),[6],-0.091
same,glycan array binding signal (z-score),Gal(b1-6)GalNAc,-0.064
same,glycan array binding signal (z-score),GalNAc(b1-4)Gal(b1-4)Glc,0.321
same,glycan array binding signal (z-score),[7],0.776
same,glycan array binding signal (z-score),Glc(a1-6)Glc,-0.091
same,glycan array binding signal (z-score),[8],-0.059
same,glycan array binding signal (z-score),[9],-0.091
same,glycan array binding signal (z-score),[10],-0.091
same,glycan array binding signal (z-score),[11],-0.091
same,glycan array binding signal (z-score),GlcA(b1-3)Gal,0.267
same,glycan array binding signal (z-score),[12],21.5
same,glycan array binding signal (z-score),[13],-0.091
same,glycan array binding signal (z-score),[14],0.264
same,glycan array binding signal (z-score),GlcNAc(b1-3)Fuc,-0.05
same,glycan array binding signal (z-score),[15],-0.091
same,glycan array binding signal (z-score),[16],-0.091
same,glycan array binding signal (z-score),[17],-0.091
same,glycan array binding signal (z-score),Kdn(a2-6)Gal,-0.091
same,glycan array binding signal (z-score),[18],-0.091
same,glycan array binding signal (z-score),Neu(a2-6)Gal(b1-4)Glc,0.823
same,glycan array binding signal (z-score),[19],-0.091
same,glycan array binding signal (z-score),[20],-0.045
same,glycan array binding signal (z-score),[21],-0.091
same,glycan array binding signal (z-score),[22],-0.091
same,glycan array binding signal (z-score),[23],-0.054
same,glycan array binding signal (z-score),[24],-0.091
same,glycan array binding signal (z-score),[25],-0.091
same,glycan array binding signal (z-score),[26],-0.091
same,glycan array binding signal (z-score),Neu5Ac(a2-6)Glc6S,-0.091
same,glycan array binding signal (z-score),Neu5Ac(a2-6)GlcNAc6S,-0.091
same,glycan array binding signal (z-score),[27],-0.091

# Source: the supplement of paper PMC8728848
